High-throughput results deposited in PubChem BioAssay by several laboratories.
FGF22 binding – binders of human FGF22 protein, primary screen, FGF22 synaptogenesis inhibitor project, biophysical, thermal shift, single point; Fibroblast growth factor 22 (Homo sapiens), Q9HCT0; recombinant FGF22 thermal shift, SYPRO orange fluorescence; percent of sucrose octasulfate shift, DMSO zero; activity (Tm shift, normalised), % at 9.99 µM; 340,000 compounds, 1.5% hits; AID 651658, 2012;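 active = mean Tm shift, scaled 0 neutral to 100 positive control, at about 1.3% or above, every replicate too, limit read from the data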
Target sequence (Q9HCT0 whole entry, looked up): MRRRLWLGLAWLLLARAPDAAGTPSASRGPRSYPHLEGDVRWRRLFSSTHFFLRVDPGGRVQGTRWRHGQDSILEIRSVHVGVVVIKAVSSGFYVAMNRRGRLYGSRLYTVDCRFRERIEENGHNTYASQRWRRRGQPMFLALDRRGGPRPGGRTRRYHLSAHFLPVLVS
ADAM10 inh – human ADAM10 inhibitors, primary screen, biochemical, QFRET, HTS; recombinant ADAM10, EDANS/DABCYL FRET peptide cleavage, 3 h; inhibition, % at 7 µM; 370,000 compounds, 0.62% hits; AID 720582, 2013;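 active = inhibition above a per-campaign cutoff equal to the mean of compounds falling between control-based bounds plus 3 SD, cut at about 20% in these data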;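 note: 0% = DMSO wells while the 100% control is not disclosed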
Target sequence (O14672 214-748 limits assumed): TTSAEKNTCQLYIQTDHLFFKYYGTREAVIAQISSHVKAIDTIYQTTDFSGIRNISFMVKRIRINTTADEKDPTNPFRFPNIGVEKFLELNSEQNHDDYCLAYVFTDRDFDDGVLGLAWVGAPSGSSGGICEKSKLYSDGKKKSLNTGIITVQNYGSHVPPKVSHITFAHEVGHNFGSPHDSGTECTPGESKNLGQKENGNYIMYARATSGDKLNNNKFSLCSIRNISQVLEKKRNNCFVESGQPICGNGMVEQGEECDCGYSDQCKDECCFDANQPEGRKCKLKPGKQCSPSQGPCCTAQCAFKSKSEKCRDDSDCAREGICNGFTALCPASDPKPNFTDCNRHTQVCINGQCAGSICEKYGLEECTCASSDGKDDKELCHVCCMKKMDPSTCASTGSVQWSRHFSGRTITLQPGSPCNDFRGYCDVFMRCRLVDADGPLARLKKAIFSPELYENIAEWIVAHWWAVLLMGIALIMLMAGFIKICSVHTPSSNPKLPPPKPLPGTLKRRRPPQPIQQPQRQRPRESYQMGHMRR
ADAM17 inh – ADAM17 inhibitors, primary screen, biochemical, QFRET | AID 720648, 2013 | Disintegrin and metalloproteinase domain-containing protein 17 (Homo sapiens), P78536 | recombinant ADAM17, EDANS/DABCYL FRET peptide cleavage | inhibition, % at 6.95 µM | 370,000 compounds, 0.83% hits;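 active = inhibition above the mean of compounds lying between control limits plus 3 SD, set per campaign, cut at about 8.5% in these data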;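 note: 0% = DMSO-only wells as the low control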
Ecoli rRNA inh – reduced GFP signal of wild-type E. coli, primary screen, bacterial rRNA inhibitor project, GFP/RFP fluorescence, OD600, single point. GFP signal change (wild-type ribosome), % (concentration not given with the values). AID 720706, 2013. E. coli WT GFP vs humanized-ribosome RFP mutants, 24 h; active compounds read low; DMSO median 0, no signal -100. 350,000 compounds, 1.6% hits;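 active = significant combined selectivity score with lowered wild-type GFP, culture density cut under 30%, mutant RFP and density less affected; inactive = any of these conditions unmet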
proKLK7 act – proKLK7 zymogen activators, primary screen, biochemical, fluorescence intensity | 370,000 compounds, 0.9% hits | Kallikrein-7 (Homo sapiens), P49862 | AID 652039, 2013 | activation, % at 7 µM | purified proKLK7, EDANS-DABCYL substrate fluorescence; 100% is mature enzyme control, 0% vehicle;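 active = activation above the mean of all tested compounds plus 3 SD, computed per campaign excluding outliers beyond control limits, cut at about 13% in these data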
KLK7 act conf – proKLK7 zymogen activators, confirmation, biochemical, fluorescence intensity, triplicate; shares compounds with proKLK7 act; purified proKLK7, EDANS-DABCYL substrate fluorescence; scaled: vehicle 0, mature enzyme 100; activation, % at 7 µM; 3,200 compounds, 68% hits; AID 686949, 2013;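 active = activation, as change over the incubation, above the mean of all tested compounds plus 3 SD, cut at about 13% in these data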
EDANS-DABCYL int – EDANS-DABCYL substrate optical interference, artefact control for kallikrein-7 zymogen activator project, biochemical, fluorescence intensity, high throughput; shares compounds with proKLK7 act; no enzyme, 4 h; solvent 0%, active enzyme control 100%; activation, % at 7 µM; 3,200 compounds, 80% hits; AID 686952, 2013;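 active = activation above the all-compound mean plus 3 SD, ignoring values outside control-based bounds, cut at about 4.8% in these data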;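 note: value is the 4 h activation minus the activation read at time zero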
K7 EDANS ctr – counter-screen for kallikrein-7 activators: EDANS-DABCYL interference, dose response. shares compounds with proKLK7 act. EDANS-DABCYL peptide fluorescence interference, no enzyme. EC50, µM. 250 compounds, 20% hits. AID 720493;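 active = compounds that raise the fluorescence signal in this interference counterscreen, with EC50 at or below 10 µM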;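 note: intact quenched peptide substrate alone read at 355 nm excitation and 520 nm emission; signal is fluorescence gain from T0 to T4 after four hours at room temperature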
* marks the source's active call; other numbers are inactive results; i = inactive; nt = not tested or not shown. In the library only some 3.8% were active in any assay of this set; here they are far more common.

SMILES	FGF22 binding	ADAM10 inh	ADAM17 inh	Ecoli rRNA inh	proKLK7 act	KLK7 act conf	EDANS-DABCYL int	others
CCOCCCn1c(N)c(C(=O)Nc2sc3c(c2C(=O)OC)CCCC3)c2nc3ccccc3nc21	nt	i	-456.5	nt	28.0*	0.8	1.1
O=c1[nH]c(=S)n(Cc2ccc(F)cc2)c(O)c1/C=N/N1CCCCC1	0.1	-3.8	1.0	6.8	13.7*	2.1	0.6
Cn1c(O)c(/C=C2\C=c3ccccc3=NC2=O)c(=O)n(C)c1=O	0.0	-89.4	-33.0	14.7	13.4*	14.4*	12.3*
O=c1c2ccccc2nc(/C=C/c2ccc(O)cc2)n1-c1cccc(O)c1	0.2	-196.4	-77.5	8.7	214.4*	206.8*	77.8*
Cc1cccc(S(=O)(=O)N2[C@@H]3Cn4c(ccc(-c5cccc(F)c5)c4=O)[C@H]2[C@@H](C(=O)O)[C@@H]3CO)c1	nt	nt	nt	2.2	nt	nt	nt
COC(=O)[C@H]1[C@H](CO)[C@H]2Cn3c(ccc(C4=CCCCC4)c3=O)[C@@H]1N2Cc1cccnc1	0.2	nt	nt	0.7	nt	nt	nt
COC(=O)C[C@@H]1CC[C@H]2NC[C@@H](O)COC[C@@H]2O1	0.2	nt	nt	-0.5	nt	nt	nt
COc1ccc2cc(C(=O)C3CCCN(C4CCOCC4)C3)ccc2c1 (stereo not given)	0.0	i	-473.0	4.9	138.7*	4.2	20.4*
CC[C@@]1(O)C(=O)OCc2c1cc1n(c2=O)Cc2cc3c(NC(=O)CN)cccc3nc2-1	0.2	i	i	14.4	350.0*	108.9*	98.7*
COC(=O)[C@H]1[C@H](CO)[C@H]2Cn3c(ccc(-c4ccc(F)cc4)c3=O)[C@@H]1N2Cc1cccnc1	-0.1	nt	nt	0.1	nt	nt	nt
Cc1ccc(OC(=O)N(C)C[C@@H]2OCc3cnnn3CCCC(=O)N([C@@H](C)CO)C[C@H]2C)cc1	-0.1	-5.5	-3.8	15.1	0.8	nt	nt
CCC(C)n1c(O)c(C=NC(C)c2ccccc2)c(=O)[nH]c1=S (stereo not given)	0.0	-2.5	-4.8	nt	-0.2	nt	nt
CCN1[C@@H]2c3ccc(-c4ccc(OC)cc4)c(=O)n3C[C@H]1[C@H](CO)[C@H]2C(=O)OC	0.1	nt	nt	3.9	nt	nt	nt
CN(C)[C@@H]1C(=O)C(C(N)=O)=C(O)[C@@]2(O)C(=O)C3=C(O)c4c(O)cccc4[C@@](C)(O)C3C[C@@H]12 (stereo not given in full)	-0.4	-0.2	0.1	nt	-0.9	nt	nt
CCn1c(=O)cc(OCC(=O)N2CCC3(CC2)OCCO3)c2ccccc21	nt	-2.3	0.4	nt	-0.1	nt	nt
O=C(Cc1ccccn1)N1CC2(C1)[C@@H](c1ccccc1)[C@@H](CO)N2Cc1ccccn1	0.1	nt	nt	1.6	nt	nt	nt
COC(=O)C(C)Oc1cc(C)cc2oc(=O)c3c(c12)CCC3 (stereo not given)	nt	i	-202.7	nt	16.5*	6.8	12.3*
O=c1[nH]c(=S)n(Cc2ccc(F)cc2)c(O)c1C=NCC1CCCO1 (stereo not given)	nt	-7.2	-2.0	nt	-0.2	nt	nt
COC(=O)[C@H]1[C@H](CO)[C@H]2Cn3c(cccc3=O)[C@@H]1N2C(=O)C1CCC1	-0.6	nt	nt	nt	nt	nt	nt
COC(=O)[C@H]1[C@H](CO)[C@H]2Cn3c(ccc(-c4ccccc4F)c3=O)[C@@H]1N2CC1CCCC1	-0.1	nt	nt	-2.8	nt	nt	nt
COc1ccc2c3c([nH]c2c1)C(C)=NCC3	-0.2	i	i	-2.0	54.3*	58.3*	72.3*
Cc1cc(=O)oc2cc3c(cc12)CCCN3	-0.2	i	i	13.9	59.5*	66.0*	62.5*
CCCCn1c(N)c(C(=O)OCCOC)c2nc3ccccc3nc21	0.0	i	-288.8	1.7	-0.4	nt	nt
O=C(c1cc2c(s1)-c1ccccc1OC2)N1CCC2(CC1)OCCO2	nt	i	i	nt	50.3*	62.7*	74.9*
O=C(Cc1ccccc1)N1CC2(C1)[C@@H](c1ccccc1)[C@@H](CO)N2Cc1cccc(F)c1	-0.1	nt	nt	-15.2	nt	nt	nt
SMILES	FGF22 binding	ADAM10 inh	ADAM17 inh	Ecoli rRNA inh	proKLK7 act	KLK7 act conf	EDANS-DABCYL int	others
CCOC(=O)[C@@H]1[C@@H]2NC(=S)N[C@@]1(C)Oc1ccccc12	-0.8	nt	nt	nt	nt	nt	nt
CC1=C[C@@H]2c3cccc4[nH]cc(c34)C[C@H]2N(C)C1	-0.3	-60.8	-25.4	9.6	2.2	nt	nt
O=c1ccc2cc(O[C@@H]3O[C@H](CO)[C@@H](O)[C@H](O)[C@H]3O)c(O)cc2o1	-0.1	i	i	nt	53.5*	67.1*	70.6*
CCOC(=O)c1c(N)n(Cc2ccco2)c2nc3ccccc3nc12	nt	i	i	nt	47.4*	60.3*	78.5*
CC(=O)N1CCC2(CC1)CC(=O)c1cc(OCC(=O)N3CCC4(CC3)OCCO4)ccc1O2	0.3	i	-354.0	5.5	36.0*	70.0*	64.6*
CN1C[C@H](CO)C=C2c3cccc4[nH]cc(c34)C[C@H]21	0.1	i	-208.8	15.3	39.4*	29.7*	24.8*	K7 EDANS ctr=>69.5
COc1ccc(-c2cc(=Nc3ccccc3)c3cc(C)ccc3o2)cc1	0.4	i	i	-11.3	-13.7	nt	nt
COCC(C)OC(=O)c1c(N)n(Cc2ccco2)c2nc3ccccc3nc12 (stereo not given)	nt	i	i	nt	0.6	nt	nt
COc1ccc(-c2cc(=NCCC(=O)O)c3cc(C)ccc3o2)cc1	0.0	i	i	-15.9	85.5*	68.5*	72.8*
CN(C)[C@@H]1C(=O)C(C(N)=O)=C(O)[C@@]2(O)C(=O)C3=C(O)c4c(O)ccc(Cl)c4[C@@](C)(O)[C@H]3C[C@@H]12	0.1	-122.0	-31.4	-43.2	12.8*	37.2*	35.0*
C#CC1(O)CCC2C3CCC4=CC(=O)CCC4=C3C=CC21C (stereo not given)	-0.4	-330.1	-78.7	0.2	14.0*	9.1	10.7*
